Shown are actives, neighbours in structure and some others; about 3% of the full set was active somewhere.
esBAF inh = SWI/SNF esBAF complex inhibition | 2% of 350,000 active | mouse ES cells, Bmi1-luciferase knock-in reporter, 24 h; 100% = twice the neutral-well signal | reporter increase, % at 12.5 µM; in the data active means activation above about 40%; inconclusive means no clear call, values can overlap the other calls;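 further: 0% = median of the plate's neutral control wells and 100% = double that signal; a rise in the Bmi1 reporter signal indicates esBAF inhibition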
MITF TRPM1 HTS = increases MITF-driven TRPM1 promoter luciferase signal | SK-MEL-5 TRPM1-promoter luciferase, 24 h; % of positive control, neutral wells = 0 | activation, % at 12.5 µM | 0.75% of 300,000 active | AID 588334;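 active means mean activation of at least 80% with every replicate also reaching 80%; inconclusive means mean reaches 80% but some replicate falls short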;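 further: 0% = neutral control wells and 100% = parthenolide positive control wells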
Vif inh = HIV Vif inhibition | 0.35% of 340,000 active | AID 602346 | inhibition, % at 7.49 µM | HEK293T cells, Vif self-association by quenched fluorescence, imaging, 24 h; in the data active means inhibition above about 50%, passing the limit was not always enough; inconclusive means no clear call, values can overlap the other calls; inactive means below about 31%
Wnt bcat act = Wnt/beta-catenin pathway activation; Wnt/beta-catenin reporter cell assay, activator, plate reader; AID 743398; 1.2% of 300,000 active; activation, % at 9.35 µM; in the data active means activation above about 30%, passing the limit was not always enough; inconclusive means no clear call, values can overlap the other calls;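 further: 0% = neutral control wells and 100% = positive control wells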
Glyco luc inh = blocks N-linked glycosylation in D54 reporter cells. 0.23% of 360,000 active. AID 588692. reporter increase, % at 12.5 µM. D54 ERlucT glycosylation luciferase reporter, 24 h; percent of 100 nM tunicamycin response;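 active means mean luciferase reporter signal, scaled so untreated is 0 and the glycosylation-blocking control 100, at or above a set limit in every replicate; inconclusive means mean reaches the limit but not every replicate does; inactive means mean below the limit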;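 further: luciferase carries N-glycosylation sites so blocking glycosylation raises the light; 0% = median of neutral control wells and 100% = median of 100 nM tunicamycin wells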
PfHsp90 yeast 2 = reduces growth (ATP signal) of yeast expressing P. falciparum Hsp90; 0.32% of 310,000 active; AID 504621; S. cerevisiae expressing PfHsp90, BacTiter-Glo ATP, 48 h; yeast lacking PDR1 and PDR3 efflux regulators; inhibition, % at 9.4 µM;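 active means every replicate shows inhibition above about 80%, whatever the replicate mean, limit read from the data; inconclusive means mean inhibition reaches the set limit but some replicate falls short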;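 further: 0% = DMSO neutral controls and 100% = 20 µM radicicol positive controls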
An asterisk follows results filed as active; ? = inconclusive; nt = not tested or not shown.

SMILES	esBAF inh	MITF TRPM1 HTS	Vif inh	Wnt bcat act	Glyco luc inh	PfHsp90 yeast 2
COc1ccc(C(c2c(O)ccc3ccccc23)N2CCOCC2)c(OC)c1 (stereo not given)	nt	nt	1.5	75.6*	0.1	3.2
COc1cc(C=O)ccc1OCc1cccc(Br)c1	nt	?	5.4	41.7*	-0.8	-12.2
O=C(Nc1ccc(NC(=O)c2cccc([N+](=O)[O-])c2)cc1)c1cccc([N+](=O)[O-])c1	6.5	nt	-3.3	5.6	2.4	-13.7
CC(C)COCC(O)CCC(=O)NNC(=S)Nc1ccccc1 (stereo not given)	nt	11.1	-1.2	-2.1	0.8	14.9
O=C(Nc1cccc(F)c1)N1C[C@H]2[C@@H](c3ccccc31)[C@@H](CO)N2C(=O)C1CCOCC1	-0.4	nt	nt	nt	nt	nt
O=C(NC(=S)Nc1ccccc1Cl)c1ccco1	58.2*	50.0	1.1	2.3	0.0	-52.0
O=c1c2ccccc2sn1-c1ccc(S(=O)(=O)N2CCCCC2)cc1	-3.8	-5.3	nt	nt	-1.3	-10.8
CCn1cnc2c(Nc3cccc(Cl)c3)nc(C#N)nc21	68.9*	112.1*	0.7	45.7*	-0.9	nt
CCOC(=O)c1sc(N/N=C/c2ccccc2)nc1C	nt	50.6	-2.9	nt	-0.1	2.4
C[C@]12C[C@H](O)[C@@H]3c4ccc(O)cc4CCC3[C@@H]1CCC2=O (stereo not given in full)	-0.9	10.5	16.7	-0.5	-1.9	33.1
O=C(c1cc2c(s1)-c1ccccc1OC2)N1CCc2ccccc2C1	7.2	11.6	18.9	0.2	-0.7	-23.9
CCC(C)c1ccc(OCC(=O)Nc2cccc(C(=O)Nc3ccc(C(=O)O)cc3)c2)cc1 (stereo not given)	47.3*	42.0	-9.1	20.4	-1.4	-29.4
CNc1ccccc1C(=O)OCC(=O)c1ccccc1	58.6*	64.2	0.9	nt	3.3	-11.8
O=C(Nc1ccc(OC(F)F)c(Cl)c1)c1cccc(OC(F)F)c1	21.1	88.0*	-11.4	nt	-6.5	6.0
CCCn1c(N)c(N(CCOC)C(=O)c2ccc([N+](=O)[O-])cc2Cl)c(=O)[nH]c1=O	-5.1	nt	66.6*	0.0	1.3	-15.1
NC(=O)C1CCN(c2nc(-c3cccs3)cs2)CC1	47.3*	?	-0.2	nt	1.0	-69.8
CCN(CC)C(=O)CSc1ncnc2sc(-c3ccccc3)cc12	62.8*	nt	-15.3	nt	-5.8	nt
c1ccc2c(c1)oc1c(NCC3CCCO3)ncnc12 (stereo not given)	38.3	16.6	-9.1	53.9*	-1.5	-19.7
COCc1cc(C)nc(SCC(=O)Nc2ccc3[nH]c(=O)[nH]c3c2)c1C#N	-6.6	5.7	-1.9	-4.1	7.4	-18.3
Cc1ccc(N(C(=O)c2csnn2)C(C(=O)NC2CCCC2)c2ccccn2)cc1 (stereo not given)	1.6	nt	56.4*	-0.4	-0.6	2.6
Cc1ccc(NC(=O)CN2C(=O)NC3(CCCC3)C2=O)cc1S(=O)(=O)N1CCCCC1	4.1	6.9	-3.1	-3.1	0.5	-10.4
C=CCNC(=S)Nc1sc2c(c1C#N)CCCC2	6.5	5.6	-3.9	0.6	2.1	-11.5
CC1CCCC(NC(=O)c2ccc3c(c2)OCCO3)C1C (stereo not given)	?	70.6	-5.1	34.8*	-2.5	-12.5
CNC(=O)c1cccc(NC(=O)c2ccccc2OCc2ccccc2)c1	-2.8	5.2	-5.7	2.5	27.1*	-11.9
O=C(COC(=O)c1ccc(S(=O)(=O)N2CCCCCC2)cc1)NCc1ccc(F)cc1	-6.8	-0.8	-0.4	-4.3	1.2	-9.7
SMILES	esBAF inh	MITF TRPM1 HTS	Vif inh	Wnt bcat act	Glyco luc inh	PfHsp90 yeast 2
Cc1cc(N2CCCCC2)nc2ccc(NC(=O)CCC(=O)NCCC(C)C)cc12	74.2*	nt	-3.9	43.3*	0.0	nt
COCCNc1oc(-c2ccc(C)cc2)nc1C#N	65.3*	66.0	1.7	nt	-1.5	-16.5
COCc1cc(C)nc2sc3c(=O)oc(C)nc3c12	nt	-11.4	-1.9	nt	2.5	nt
O=C(NNc1ncnc2c1cnn2-c1ccccc1)c1cccs1	nt	-8.0	10.9	0.0	1.9	nt
CCOC(=O)c1sc(Nc2nc3c(OC)cccc3s2)nc1C	67.4*	0.6	-13.3	nt	5.0	-52.6
CCCNC(=O)N(C)C[C@H]1Oc2cc(C#C[C@@H](C)O)ccc2S(=O)(=O)N([C@@H](C)CO)C[C@H]1C	0.8	nt	nt	nt	nt	nt
O=C(c1ccc(-c2ccccc2)cc1)N1CCN(c2ccccc2)CC1	50.6*	72.9	12.2	12.4	1.5	-8.3
CCCn1c(O)c(C=Nc2ccccc2)sc1=S	80.6*	79.3	2.9	-0.1	-1.8	6.7
CCOC(=O)[C@H]1[C@H]2COc3ccccc3[C@@H]2N2C(=O)c3cc(OC)c(OC)cc3NC(=O)[C@@]12C	1.7	7.6	2.5	0.9	3.5	11.8
Cc1cc(C(=O)c2ccccc2)nc2ccccc12	-2.3	8.3	-2.9	3.4	-0.1	11.7
COc1cccc(CNC(=O)[C@@H]2[C@@H](CO)[C@@H]3Cn4c(ccc(-c5cncnc5)c4=O)[C@H]2N3C(C)=O)c1	3.0	nt	nt	nt	nt	nt
FC(F)Oc1ccc(NC(=S)NC2CCCCCCC2)cc1	46.7*	37.2	-3.8	-2.5	-7.1	-67.3
O=C(CN1C(=O)c2ccccc2S1(=O)=O)NCCSCc1cccc(Cl)c1	-1.0	1.3	8.3	-0.6	2.3	2.4
Cc1ccc(C(=O)NCC(=O)Nc2ccc3c(c2)CCC3)cc1C	5.8	-5.5	-9.4	0.3	-3.7	-9.0
C=C(C)C1Cc2cc3ccc(=O)oc3cc2O1 (stereo not given)	nt	38.2	2.1	nt	2.1	-11.6
CC(C)(C)c1nn(-c2ccccc2)c2[nH]c(=O)c(C=O)cc12	10.0	nt	-18.9	1.3	1.7	120.3*
COc1ccc(CN(C(=O)c2cc3ccccc3oc2=O)C2CCS(=O)(=O)C2)cc1OC (stereo not given)	61.9*	72.8	7.3	22.5	0.0	-16.3
CCC(C)NC(=O)CN(c1cc(C)ccc1OC)S(C)(=O)=O (stereo not given)	-0.1	2.1	-1.8	7.4	1.4	12.3
Cc1cccc(C)c1-n1nnnc1SCSc1nnnn1-c1c(C)cccc1C	-5.5	-8.2	-3.8	nt	-4.4	-12.7
O=C(N/N=C\c1ccc(-c2ccc([N+](=O)[O-])cc2)o1)C1COc2ccccc2O1 (stereo not given)	nt	6.5	-2.6	nt	1.9	-5.1
O=C(Nc1cccc2cccnc12)c1cccc([N+](=O)[O-])c1	29.4	nt	-2.3	0.1	0.5	-17.7
Cc1ccc(C(=O)Nc2ccccc2C(=O)NC(Cc2c[nH]c3ccccc23)C(=O)O)cc1 (stereo not given)	nt	-3.4	-3.9	-0.9	1.4	15.4
O=c1[nH]c2ccccc2nc1CCc1ccccc1	nt	78.4	-2.7	31.4*	-3.3	17.4
Cc1cc(-c2onc(C)c2C(=O)Nc2ccc(C(F)(F)F)cc2)no1	nt	nt	-5.3	-0.2	0.6	-3.9
CCn1c(=N)c(S(=O)(=O)c2ccc(C)cc2)cc2c(=O)n3ccccc3nc21	nt	nt	nt	-0.6	nt	nt
O=C(Nc1nc2ccc([N+](=O)[O-])cc2s1)c1ccco1	nt	nt	nt	52.3*	nt	nt
